Pf growth 48h – inhibits P. falciparum growth in the first generation, 48 h; P. falciparum luciferase growth in erythrocytes, 48 h; Potency, µM (titrated, usually from 28.7 µM), for the others: top-dose activity change, negative = inhibition, actives largely listed as inhibitors; 5.9% of 310,000 active; AID 504832; also: potency is read from the fitted curve at half-maximal effect
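A one-generation exposure of luciferase-tagged malaria parasites in RPMI 1640/Albumax erythrocyte culture, 37 C and 5% CO2. Inhibition is inferred from decreased luminescence after adding detection reagent.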
HCMV inh – human cytomegalovirus inhibition; 4.5% of 410,000 active; activity change, negative = inhibition, % at 57.5 µM; HFF cells, HCMV-luciferase reporter, 72 h; stronger effect = lower value; in the data active = activity change below about -60%; inconclusive = no clear call, values can overlap the other calls; inactive = above about -39%
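Steps: HFFs plated, 16 h 37C; compounds added; HCMV-luciferase added to MOI 1 PFU/cell; 72 h 37C; OneGlo reagent, 5 min room temperature; luminescence read, normalized to controls.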
HCV inh – HCV inhibition | Huh7.5.1 HCVcc-Cre infection, luciferase reporter, 44 h | Potency, µM (top dose mostly 41.8 µM), without a hit: top-dose activity change, negative = inhibition, actives largely listed as inhibitors | 3.4% of 340,000 active | AID 651820; also: potency is read from the fitted curve at half-maximal effect
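Luciferase read-out (15 sec integration) after a 15 min room-temperature substrate step quantifies HCVcc-Cre infection. Cells, 1,000 per well, had compound added 4 h post-plating, then virus at ~0.5 moi, and were cultured 44 h.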
Pf growth 96h – P. falciparum growth inhibition at 96 hours | Potency, µM (doses to about 28.7 µM), for the others: top-dose activity change, negative = inhibition, most hits filed as inhibitors | AID 504834 | P. falciparum luciferase reporter growth, 96 h | 6.9% of 320,000 active; also: potency is read from the fitted curve at half-maximal effect
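P. falciparum expressing integrated firefly luciferase, in erythrocytes at 2% hematocrit, 0.05% parasitemia, incubated with compounds 96 h at 37 C, 5% CO2. Growth inhibition read as loss of luminescence; two-generation exposure targets delayed-death apicoplast inhibitors.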
An asterisk follows results filed as active; u = inconclusive; x = no result given; ! = not active in a repeat; [ ] = dose if it differs, or a comment. An excerpt weighted towards active compounds, which were near 13% of everything screened. Unless noted, calls follow the shape of the dose curve; as a rule, active = well fitted inhibition curve with a large enough effect; inconclusive = small, poorly fitted or top-dose-only effect, or another doubt; inactive = no such curve, though single readings can be large or run the other way. % is scaled to controls: 0 for no effect and ±100 for the full control effect.

SMILES	Pf growth 48h	HCMV inh	HCV inh	Pf growth 96h
CC(=O)Nc1ccc(/C=N/NC(=O)c2cc3cc(C)ccc3nc2C)cc1	x	-7.7	-0.7%	8.4%
O=C1C(Cc2ccccc2)Nc2ncnc(N3CCOCC3)c2N1Cc1ccccc1 (centres undefined)	x	-101.2*!	-5.9%	x
Cc1ccc2c(c1)c1c(c(=O)n(Cc3ccccc3)c(=O)n1Cc1ccccc1F)n2C	x	30.6	x	x
COc1ccc(-c2cn3cccnc3n2)cc1NC(=O)c1ccc(Br)o1	-9.3%	-21.0	11.2µM*	10.4µM*
CN(C)c1ccc(C2Nc3cccc4cccc(c34)N2)cc1	x	94.4	18.1%	3.7µM*
CCc1n[nH]c(=S)n1/N=C/c1ccc(N(C)c2ccccc2)cc1	10.4µM*	-22.5	-4.8%	u
CNC(=O)c1ccc(-c2sc3nc(N4CCOCC4)c4c(c3c2N)CCCC4)o1	11.7µM*	-11.0	11.2µM*	u
Cc1ccc(-n2c(=O)cc(NCc3cccnc3)[nH]c2=O)cc1	3.7%	-13.6	17.3%	1.85µM*
COc1cccc(CN2C(=O)CN(C3CCCCC3)C(=O)C2c2ccc(OC)c(OC)c2)c1 (centres undefined)	x	-6.5	x	x
Oc1[nH]c2ccccc2c1N=Nc1nc(Nc2ccccc2)nc(N2CCOCC2)n1	6.57µM*	-102.7*	14.1µM*	u
CSc1ccc(CCNC(=O)CCc2c(C)nc3c(c(C)nn3-c3ccc(C)c(C)c3)c2C)cc1	x	11.1	x	x
Cc1ccc2[nH]c3c(=O)n(CC(=O)N4CCCC(C)C4)ncc3c2c1 (centres undefined)	x	17.6	x	x
N#CCSc1nc2c(cc1C#N)CCCCCC2	-0.2%	-68.2*	u	18.2%
O=C(Cn1ccn(-c2cccc(Cl)c2)c(=O)c1=O)NCCc1ccccc1	x	-19.6	x	x
Cc1ccc(C(CC(=O)Nc2ccc(C)cc2C)N2Cc3ccccc3C2=O)cc1 (centres undefined)	x	1.5	x	x
CC(=O)SC1CC(=O)N(c2c(C)cccc2C)C1=O (centres undefined)	1.85µM*	-15.8	21.6%	13.1%
COc1ccc([C@@H]2CC=C(C(=O)O)[C@H](c3ccc(Br)cc3)N2S(=O)(=O)c2ccc(C)cc2)cc1OC	x	3.5	2.2%	x
COCCN1Cc2cccc(C(=O)Nc3ccc(Cl)cc3Cl)c2C1=O	x	3.1	x	x
Cc1ccccc1OCC(=O)OCc1cc(=O)n2nc(C3CCCCC3)sc2n1	x	4.0	x	x
O=C(NCc1ccc(F)cc1F)[C@@H]1CCCN1C(=O)[C@@H]1CCCN1	x	-3.9	x	x
Cc1ccc2c(CN3CCN(CCO)CC3)cc(=O)oc2c1C	0.0%	3.4	-17.7%	x
Cc1cccc(C(=O)N(Cc2nc3ccccc3c(=O)[nH]2)C2CCCCC2)c1	-23.7%	-79.4*	0.5%	u
COc1cc(/C=C2/SC(=O)NC2=O)ccc1Oc1ccc([N+](=O)[O-])cc1[N+](=O)[O-]	u	-35.2	-7.4%	u
Cc1oc(-c2ccccc2F)nc1CS(=O)(=O)CC(=O)NCCCN1CCc2ccccc2C1	u	-28.4	u	8.28µM*
Cc1ccc(C(=O)N2CCC(N3CCN(Cc4ccc(F)cc4)C(=O)C3=O)CC2)cc1	x	0.2	x	x
SMILES	Pf growth 48h	HCMV inh	HCV inh	Pf growth 96h
Cc1ccc(OC(C)C(=O)Nc2ccc3c(c2)n(C)c(=O)n3C)cc1C (centres undefined)	u	50.3	u	u
CCN(CC)S(=O)(=O)c1cccc(-c2nnc(SCCCC(=O)c3ccccc3)o2)c1	u	-23.6	15.8µM*	u
Cc1cccc(Nc2ncc(NC(=O)c3cccc(F)c3)c(Nc3cccc(C)c3)n2)c1	x	-31.8	x	x
CCN(CC)c1ccc(C(=O)NNC(=O)C2CCN(c3ncnc4sc(C)c(C)c34)CC2)cc1	x	-15.0	x	x
Clc1ccc(C[n+]2c(-c3ccccc3)cc(-c3ccccc3)cc2-c2ccccc2)cc1	0.37µM*	-93.3*	u	0.329µM*
O=C(Nc1nc(-c2ccccn2)cs1)c1ccc([N+](=O)[O-])o1	2.94µM*	44.7	8.91µM*	2.33µM*
O=C(Nc1cc(S(=O)(=O)N2CCOCC2)ccc1N1CCOCC1)c1cccc(S(=O)(=O)N2CCCCC2)c1	u	-25.8	14.3%	u
O=C(CN1C(=O)c2ccccc2S1(=O)=O)NC1CCCCCC1	50.1%	-74.5*	14.6%	u
COc1ccc(C2=CC(c3cc(OC)c(OC)c(OC)c3)NC(=S)N2)cc1 (centres undefined)	u	22.2	-23.0%	x
CCCn1c(=NC(=O)c2ccncc2)c(C#N)cc2c(=O)n3cccc(C)c3nc21	x	x	5.3%	x
CC1=C(C(=O)N2CCCCC2)C(c2cccc(Cl)c2)n2c(nc3ccccc32)N1 (centres undefined)	x	-13.6	x	x
O=c1cc(-c2ccccc2Cl)oc2c([N+](=O)[O-])c(O)cc(O)c12	10.8%	-72.1*	4.9%[8.37 µM]	-3.2%
O=C(C[N+]1(CC#Cc2ccccc2)CCOCC1)c1ccccc1	13.1µM*	-17.9	-25.1%	-11.2%
Cc1ccc2cc(CN(CC(C)C)S(=O)(=O)c3cccc4nonc34)c(=O)[nH]c2c1	u	-9.0	5.4%	10.4µM*
CCN(CC)CCCNC(=O)c1cc2c(=O)n(C)c3ccccc3c2n1C	x	26.3	-22.8%	10.4µM*
